14 compounds from PubChem BioAssay AID2405 (Southern Research Specialized Biocontainment Screening …, 2010) can be followed below.

The test can be described thus: anti-RSV activity of probe candidates, cell-based (AID 2405). The conditions noted are these: RSV cytopathic effect inhibition, HEp-2 cells, active compounds read high; at 100 µM unless noted. (In general: Cytopathic effects are the visible damage that an infection or toxin causes in cultured cells.)

SMILES strings stand for the structures. Unmarked numbers belong to inactive results. How the calls were made is not given here.

Consider `COc1ccc(-c2csc(N(C)C(=O)c3ccccc3Cl)n2)cc1`, for which the maximum inhibition was 2.66% [at 12.5 µM].

As for `O=C(CSc1nc2ccccc2c(=O)n1-c1ccc(Cl)cc1)Nc1ccc2c(c1)CCC2`, the maximum inhibition was 11.5% [at 25 µM]. In the case of `OC1c2c(F)cccc2N=C2CCCCN21` (centres undefined) it was 1.55% [at 12.5 µM]; in that of `COc1ccc(-c2csc(N(Cc3ccccc3)C(=O)c3ccccc3Cl)n2)cc1`, 10.1% [at 25 µM].

Take `CC1CCN(CCCNC(=O)c2cc3c(s2)-c2ccccc2OC3)CC1`: the maximum inhibition is 3.42% [at 50 µM]. Under `OC1c2c(F)cccc2N=C2CCCCCN21` (centres undefined) stands 1.87% [at 12.5 µM].

As to `O=c1c2cc(Br)ccc2nc2n1CC/C2=C/c1ccccc1`, the maximum inhibition is 10.8%.

Turning to `Cc1cccc2c1-c1sc(C(=O)NCCCN3CCCC(C)C3)cc1CO2` (centres undefined), the maximum inhibition is 1.01% [at 0.78 µM].

Regarding `O=C(CSc1nc2ccccc2c(=O)n1-c1ccc(F)cc1F)Nc1ccc(N2CCOCC2)cc1`, the maximum inhibition was 1.49%. In the case of `Cc1ccc2nc(SCC(=O)Nc3ccc4c(c3)CCC4)n(-c3ccccc3)c(=O)c2c1` it was 47.5% [at 12.5 µM]; in that of `COc1cccc(C(NC(=O)c2ccccc2)c2ccc3cccnc3c2O)c1` (centres undefined), 3.45% [at 12.5 µM]; in that of `O=C(Nc1nc(-c2ccc(Cl)cc2)cs1)c1ccc(Cl)cc1`, 2.44%. Under `CCN(CC)CCCNC(=S)N1CCN(c2nc(-c3ccc(F)cc3)cs2)CC1` stands 0.61% [at 0.2 µM].

On to `Nc1ccc2nc3n(c(=O)c2c1)CCC3`, for which the maximum inhibition is 1.81% [at 12.5 µM].
